High-throughput results (PubChem BioAssay)
Hits are enriched below; roughly 3.6% of the tested compounds scored in any of these assays.
Mtb bLac sens: beta-lactam sensitization of Mtb H37Rv. M. tuberculosis H37Rv growth with meropenem, percent inhibition. inhibition, % at 25 µM. 330,000 tested, 0.27% active; call rule not given here;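 also: growth measured after seven days incubation then overnight dye step; 0% = bacteria only wells and 100% = bacteria with antibiotic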
Mtb hypoxia rep: inhibitors of hypoxia-regulated fluorescent reporter in Mycobacterium tuberculosis; M. tuberculosis hypoxia-regulated fluorescent reporter, fluorescence; fluorescence inhibition, % (test concentration not listed); 300,000 tested, 0.1% active; in the data active = fluorescence inhibition mostly above about 23%, no sharp cut-off; inactive = mostly below about 17%
VHR inh abs: blocks human VHR1 dual specificity phosphatase; inhibition, % at 13.3 µM; P51452; AID 1654; 290,000 tested, 0.52% active; recombinant VHR phosphatase, pNPP absorbance; in the data active = inhibition above about 50%
Target sequence (P51452 whole entry, looked up): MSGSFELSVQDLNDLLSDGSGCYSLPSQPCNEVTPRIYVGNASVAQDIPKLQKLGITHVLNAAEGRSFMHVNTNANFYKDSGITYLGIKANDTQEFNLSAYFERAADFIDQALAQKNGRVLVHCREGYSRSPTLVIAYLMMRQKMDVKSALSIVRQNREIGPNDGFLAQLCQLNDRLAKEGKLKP
GDH-TPI counter-1: counter-screen for M. tuberculosis FBA inhibitors: GDH-TPI coupled enzymes; GDH-TPI coupled enzyme counterscreen, NADH absorbance; inhibition, % at 4.8 µM; AID 588335; 360,000 tested, 1.2% active; in the data active = inhibition above about 30%;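 also: 0% = DMSO wells and 100% = wells lacking the enzyme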
FBA Mtb inh: inhibitors of M. tuberculosis fructose-bisphosphate aldolase; purified M. tuberculosis FBA, fluorescence read-out; 360,000 tested, 2.3% active; P9WQA3; inhibition, % at 1 µM;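 also: 0% = vehicle and 100% = reference inhibitor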
Target sequence (P9WQA3 whole entry, looked up): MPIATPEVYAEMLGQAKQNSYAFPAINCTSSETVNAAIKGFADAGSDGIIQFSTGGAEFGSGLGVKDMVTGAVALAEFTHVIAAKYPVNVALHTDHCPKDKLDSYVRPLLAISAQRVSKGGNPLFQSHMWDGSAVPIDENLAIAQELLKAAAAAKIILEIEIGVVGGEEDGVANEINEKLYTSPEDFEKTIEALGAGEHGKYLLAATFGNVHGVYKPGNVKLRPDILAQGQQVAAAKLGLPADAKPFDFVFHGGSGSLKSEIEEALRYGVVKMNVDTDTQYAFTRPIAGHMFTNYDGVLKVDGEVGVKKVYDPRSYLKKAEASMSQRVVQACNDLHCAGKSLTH
Mtb FBA inh conf: Mtb FBA inhibition, confirmed. shares compounds with FBA Mtb inh. purified M. tuberculosis FBA, fluorescence read-out. inhibition, % at 1 µM. 5,600 tested, 78% active;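 also: 0% = vehicle wells and 100% = reference inhibitor wells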
GDH-TPI counter-2: inhibits GDH-TPI coupling enzymes, flagging Mtb FBA hits | shares compounds with FBA Mtb inh | GDH-TPI coupled enzyme counterscreen, fluorescence | inhibition, % at 1 µM | 5,600 tested, 81% active | AID 652141; in the data active = inhibition above about 10%
GDH-TPI dose: GDH-TPI dose response counter-screen for Mtb FBA. IC50, µM. GDH-TPI coupled enzyme assay, fluorescence, artifact counterscreen. 170 tested, 79% active. shares compounds with FBA Mtb inh; call rule not given here
Starred values were filed as active, the others as inactive; ? = inconclusive; · = not tested or not shown; + = active, no number. Rule as the data show it, unless noted: active = inhibition above about 27%; inactive = the rest.

SMILES	Mtb bLac sens	Mtb hypoxia rep	VHR inh abs	GDH-TPI counter-1	FBA Mtb inh	Mtb FBA inh conf	GDH-TPI counter-2	others
COCCNC(=O)/C(C#N)=C/c1c(N2CCN(c3ccccc3)CC2)nc2ccccn2c1=O	-7	13	2	12	16	·	·
CC1=CC2=NC(=O)CC(C)(C(=O)N(CC(=O)NC3CCCC3)c3ccccc3F)N2C=C1 (stereo not given)	-2	·	-6	-8	47*	45*	37*
CCOc1ccc2oc(-c3ccccc3)c(C(N)=O)c2c1	8	5	26	3	69*	+	199*
Cc1cc(-c2ccc(Cl)cc2)n2nc(N)nc2n1	4	·	-4	14	59*	17	7	GDH-TPI dose=2.6*
CCCc1nnc(NC(=O)c2oc3ccccc3c2COCC)s1	·	-2	·	22	-1	·	·
COc1ccc(-c2cn3cc(C(=O)NN)ccc3n2)cc1	4	1	31	4	42*	89*	78*
Cn1c(/C=C/c2ccccc2)nc2ccccc21	4	6	-5	28	48*	199*	168*
COC(=O)C1=C(c2cccc(OC)c2OC)CC2CCC1N2C(=O)NC1CC1 (stereo not given)	·	12	·	·	·	·	·
Nc1cc(OC(=O)c2ccco2)nn1S(=O)(=O)c1ccc(F)cc1	4	9	15	-5	30*	+	142*
O=C(Nc1ccc(-c2nc3c(ccc4ccccc43)o2)cc1)c1ccco1	9	3	39	48*	54*	107*	103*
CC(=O)N1CCC2(CC1)CC(=O)c1cc(OCC(=O)N3CCN(C)CC3)ccc1O2	-6	3	4	16	59*	56*	47*
S=c1[nH]nc(-c2ccccc2Cl)n1N=C/C=C/c1ccco1	·	5	·	·	·	·	·
O=c1c(-c2ccc(Cl)cc2)coc2c(CN3CCOCC3)c(O)ccc12	2	·	-5	25	30*	30*	19*
CC(=NNC(=O)CN(c1ccc(C)cc1)S(C)(=O)=O)c1cccs1	·	12	·	·	·	·	·
O=C(Cc1ccc(Br)cc1)NN=Cc1ccc(-c2cccc(C(=O)O)c2)o1	·	13	·	·	·	·	·
Nc1c(C(=O)Nc2ccc(Cl)cc2)sc2nc(N3CCOCC3)c3c(c12)CCCC3	-5	8	18	15	37*	-3	-2
COc1ccc2[nH]c(C(=O)Nc3ncc(C)cc3Br)cc2c1	-8	9	25	-3	6	·	·
NC(Cc1ccc(Cl)cc1Cl)=NOC(=O)Cc1ccc(Cl)cc1	·	3	·	·	·	·	·
CCCCSc1nc(SCC(=O)NCc2ccco2)c2c3c(sc2n1)COC(C)(CC)C3 (stereo not given)	-2	-5	21	-6	0	·	·
O=C(Nc1ccc(F)cc1)C(Cl)=Cc1ccccc1	·	18	·	·	·	·	·
CC(C)c1nc(NCC2CCCO2)c(C#N)c2c1COC(C)(C)C2 (stereo not given)	10	·	-8	8	55*	123*	101*
N#Cc1c(C(F)(F)F)cc(-c2ccco2)nc1SCc1ccncc1	13	9	15	0	29*	56*	32*
COc1cc(OC)cc(C(=O)N2CCCC(c3nc(-c4ccc(C)o4)no3)C2)c1 (stereo not given)	-6	-17	20	1	31*	2	-6
COC(=O)C=CCC(C)OS(N)(=O)=O (stereo not given)	·	4	·	·	·	·	·
CN(C(=O)C1CCCO1)c1nnc(-c2ccncc2)s1 (stereo not given)	-1	7	14	4	63*	104*	89*
SMILES	Mtb bLac sens	Mtb hypoxia rep	VHR inh abs	GDH-TPI counter-1	FBA Mtb inh	Mtb FBA inh conf	GDH-TPI counter-2	others
COc1ccccc1C=NNC(=O)c1cccc(NC(=O)c2ccccc2C)c1	·	18	·	·	·	·	·
CCCCn1nc2cc(C(=O)NCC34CC5CC(CC(C5)C3)C4)ccc2c1OC	74	3	30	8	31*	57*	43*
CC1CCN(c2oc(-c3cccc4ccccc34)nc2C#N)CC1	-11	1	9	5	2	·	·
CC(=O)N1N=C(c2ccncc2)OC12CCCCC2	-4	4	32	0	89*	49*	40*
CNC(=S)N(CCCO)Cc1cc2cc3c(cc2[nH]c1=O)OCO3	-2	-3	·	19	30*	85*	65*
CCC(C)n1c(C)nc2c(c1=O)c1nc3ccccc3nc1n2CCC1=CCCCC1 (stereo not given)	4	1	13	20	32*	+	+
C/C(C=NNC(=O)c1cc(C(C)C)[nH]n1)=C\c1ccccc1	·	2	·	·	·	·	·
CC(CC(=O)NC(C)c1ccccc1)=NNC(N)=S (stereo not given)	·	8	·	·	·	·	·
CCCn1c2ccccc2c2nnc(SCC(=O)OC)nc21	9	-1	4	12	1	·	·
CN1CCN(C(=O)C2=CC(c3ccc(Br)cc3)CC(OCc3ccc(CO)cc3)O2)CC1 (stereo not given)	·	6	·	·	·	·	·
COc1ccc(C(=O)NN/C(=N/S(=O)(=O)c2ccc(C)cc2)c2ccccc2)cc1	5	22	-7	6	59*	+	+
COc1ccc(NC(=O)N(C)CC2Oc3ccc(NS(=O)(=O)c4ccccc4)cc3C(=O)N(C(C)CO)CC2C)cc1 (stereo not given)	·	-1	·	·	·	·	·
COC(=O)c1ccc(C23CC4(C2)C(CN(C)C4c2ccccc2)C3c2ccc(C(F)(F)F)cc2)cc1 (stereo not given)	·	-5	·	·	·	·	·
Cc1ccc2nc(-c3ccccc3)cn2c1	9	8	20	-5	37*	99*	88*
COc1ccc(/C=N/N2C(=N)SCC2=O)cc1	22	·	13	49*	0	·	·
Cn1c(=O)c2cc(NC(=O)CCc3ccc(O)cc3)ccc2n1Cc1cccc(C(F)(F)F)c1	·	·	·	7	101*	7	-7
CC(=O)NN1C(=O)c2ccccc2NC1c1ccccn1 (stereo not given)	3	9	-2	0	27*	14	10	GDH-TPI dose=6*
CCOC(=O)C1=C(C)N=c2sc(=Cc3ccc(OC(C)=O)c(OCC)c3)c(=O)n2C1/C=C/c1ccccc1 (stereo not given)	·	1	·	·	·	·	·
CCC(=O)N(Cc1ccco1)Cc1cc2cc3c(cc2[nH]c1=O)OCO3	-2	7	12	11	40*	+	152*
O=C1CSC(=S)N1N=Cc1ccccc1O	·	·	·	14	-2	·	·
C#CCOCCOCCOCCNc1nc(N2CCN(C(=O)C(CCC(=O)O)n3cc(C(N)Cc4ccc(O)cc4)nn3)CC2)nc(N2CCN(C(=O)C(CCCCN)n3cc(C(N)C(C)CC)nn3)CC2)n1 (stereo not given)	·	5	·	·	·	·	·
Cc1cc(C)c(-c2cc(C(F)(F)F)no2)c(=O)[nH]1	-9	0	-14	22	30*	+	147*
CN(C)/C=N/c1nc2nccc(-c3ccc(Cl)cc3)n2n1	-9	·	-5	19	72*	-4	-5
CCOC(=O)NN=C/C=C/c1ccccc1	·	2	·	·	·	·	·
